# HCMV inh: blocks human cytomegalovirus replication. HFF cells, HCMV-luciferase reporter, 72 h; stronger effect = lower value. activity change, negative = inhibition, % at 57.5 µM. 410,000 tested, 4.5% active. AID 1259415; in the data active = activity change below about -60%; inconclusive = no clear call, values can overlap the other calls; inactive = above about -39%
#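 Compounds were evaluated in HFFs infected with an HCMV luciferase reporter virus (MOI 1 PFU/cell). Luciferase in lysates collected 72 h post infection served as the replication measure.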
# FMDV inh: blocks foot and mouth disease virus; FMDV antiviral cell-based qHTS; Potency, µM (top dose mostly 57.9 µM), without a hit: at the highest dose activity change, negative = inhibition, actives largely listed as inhibitors; 410,000 tested, 1.2% active; AID 1159524; calls by dose curve; tested in HEK293T cells; note: read-out not given here; potency is the fitted concentration of half-maximal effect; nearly all actives have a fitted effect of over 45% in size
# Vaccinia mCherry: inhibitors of vaccinia virus infection (mCherry reporter signal); Vaccinia virus mCherry reporter infection, fluorescence; Potency, µM (doses to about 36.5 µM), for the others: at the highest dose activity change, negative = inhibition, most hits filed as inhibitors; 310,000 tested, 0.63% active; AID 720579; calls by dose curve; tested in A549 cells; note: potency is the fitted concentration of half-maximal effect; nearly all actives have a fitted effect of over 35% in size
# VACV Venus inh: vaccinia inhibition (Venus reporter); AID 720580; Potency, µM (top dose mostly 36.5 µM), for inactives: top-dose activity change, negative = inhibition, actives largely listed as inhibitors; Vaccinia virus Venus reporter expression, fluorescence; 330,000 tested, 0.46% active; calls by dose curve; tested in A549 cells; note: potency is the fitted concentration of half-maximal effect; nearly all actives have a fitted effect of over 30% in size
# HCV inh: HCV inhibition | Huh7.5.1 HCVcc-Cre infection, luciferase reporter, 44 h | Potency, µM (series often up to 41.8 µM), inactives show at the top dose activity change, negative = inhibition, most hits filed as inhibitors | 340,000 tested, 3.4% active | AID 651820; active = well fitted inhibition curve with a large enough effect; inconclusive = small, poorly fitted or top-dose-only effect, or another doubt; inactive = no such curve, though single readings can be large or run the other way; note: potency is the fitted concentration of half-maximal effect
#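 Reporter virus HCVcc-Cre (~0.5 moi) infects cells exposed to compound; seeding density 1,000 cells/well with 4 h settling beforehand. Luminescence, 15 sec read, taken 44 h post-infection following a 15 min RT substrate incubation.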
# * marks the source's active call; other numbers are inactive results; i = inactive; ? = inconclusive; nt = not tested or not shown; [ ] = another dose, or the depositor's remark. Most compounds without a hit are left out; they make up all but 7.3% or so of the library. % is set by controls: 0 for no effect and ±100 for the full control effect.
SMILES,HCMV inh,FMDV inh,Vaccinia mCherry,VACV Venus inh,HCV inh
c1ccc2c(c1)[nH]c1c(N3CCSCC3)ncnc12,-32.5,22.4µM*,nt,nt,12.6µM*
OCC1(Cc2ccccc2C(F)(F)F)CCN(Cc2ccc3c(c2)CCO3)CC1,-75.7*,0.6%,-8.9%,-12.6%,9.4%
CC(C)C[C@H](NC(=O)c1[nH]cnc1C(=O)Nc1ccccc1)C(=O)OC(C)(C)C,-102.4*,0.0%,-19.4%,?,-3.4%
CCOC(=O)C1(CCOc2ccccc2)CCN(Cc2ccc(CO)o2)CC1,-34.8,-25.2%,i,-10.0%,?
CCCN1CCN(C(=O)c2cc(COc3ccc4ncccc4c3)on2)CC1,-67.8*,?,i,-10.4%,10µM*
C/C(=N\NC(=O)c1ccc(-c2ccccc2)cc1)c1cccc(N)c1,12.4,13.6%,-0.4%,-13.0%,?
COc1ccc(NC(=O)c2oc3ccccc3c2NC(=O)C2CCCO2)cc1OC (centres undefined),?,20.1%,-28.5%,-18.2%,?
O=C1C2C3C=CC(O3)C2C(=O)N1N=Cc1cccc2ccccc12 (centres undefined),12.7,35.2%,i,-5.8%,-5.3%
COc1cc(C2c3c(-c4ccccc4)n[nH]c3C(=O)N2c2ccccc2)ccc1O (centres undefined),20.8,?,nt,nt,-26.9%
CCOC(=O)c1cnc2c(OC)cccc2c1N1CCN(c2ccc(OC)cc2)CC1,27.9,-28.9%,?,-28.1%,?
COc1cccc(-c2nc(NC(C)C)c3ccccc3n2)c1O,-14.7,?,nt,nt,?
Cc1ccc(C)c(OCCC(=O)Nc2ccc(S(=O)(=O)N3CCCC3)cc2)c1,-28.6,-23.2%,nt,nt,8.91µM*
O=C(NN=C1CCCC1)c1[nH]c2ccc(Cl)cc2c1-c1ccccc1,-92.1*,-10.4%,-27.4%,-25.1%,1.1%
COc1cc(OC)c2c(=O)c(-c3ccccc3)coc2c1,nt,21.8%,-4.7%,-11.2%,nt
COC(=O)c1c(NC(=O)c2ccc([N+](=O)[O-])o2)sc2c1CCN(C(C)C)C2,?,?,?,14.1µM*,2.82µM*
N#Cc1ccc(CSc2ccc(S(=O)(=O)N3CCCCCC3)cn2)cc1,?,-27.0%,-13.9%,-11.4%,?
CCOC(=O)CSc1nc2cc3c(cc2c(=O)n1CCCCCC(=O)NCc1ccc(OC)cc1)OCO3,28.9,-9.2%,-19.9%,-17.7%,nt
O=C(COC(=O)c1ccco1)NCc1ccccc1Cl,18.7,11.4%,-26.8%,-8.4%,0.1%
COCC1CCCCN1C(=O)c1cc(COc2ccc3ncccc3c2)on1 (centres undefined),-83.6*,?,nt,nt,-2.1%
CCN(CC)CCCOC(=O)C(OC(C)C)(c1ccccc1)c1ccccc1,-37.4,?,nt,nt,7.08µM*
Cc1cc(C(=O)NCC2CCC3(CCN(Cc4ccc(-c5ccccc5)cc4)CC3)O2)n(C)n1 (centres undefined),nt,?,-19.6%,-15.0%,nt
NC(=O)C1=C(c2ccccc2)c2ccccc2C1=O,-7.9,31.6µM*,-0.9%,0.5%,-1.3%
CC(=O)CCC1CC(c2ccc(Cl)cc2)=NO1 (centres undefined),50.3,27.7%,i,-13.8%,2.82µM*
C=C1C2C[C@H](O)C(C)(C)[C@@]2(O)[C@H](O)C[C@]23C[C@@](C)(O)[C@H](CC[C@H]12)[C@H]3OC(C)=O (some centres undefined),-1.0,5.7%,i,-0.6%,3.6%[8.37 µM]
COC(=O)C[C@H]1c2cc(C(F)(F)F)ccc2S(=O)(=O)N1C1CCCC1,-24.6,39.1%,-8.5%,-0.7%,6.7%
SMILES,HCMV inh,FMDV inh,Vaccinia mCherry,VACV Venus inh,HCV inh
CCC(C)N(C(=O)CSc1nc(-c2cccs2)nc2ccccc12)C1CCS(=O)(=O)C1 (centres undefined),-28.1,-2.4%,i,-21.3%,?
CCOc1ccc(NC(=O)CSC2=Nc3ccccc3C3=NC(Cc4ccccc4)C(=O)N23)cc1 (centres undefined),44.3,2.6%,-22.6%,-12.6%,nt
Cc1ccc(N=c2oc3cc(O)ccc3cc2C(N)=O)cc1,-79.9*,-2.0%,?,?,11.2µM*
Cn1c(CCN2CCOCC2)nc2cc(NC(=O)COc3ccc([N+](=O)[O-])cc3)ccc21,-29.9,-16.5%,nt,nt,-4.0%
CC(C)N(C(=O)[C@H]1C[C@H](CC(=O)NC(C)(C)C)C(=O)N2CCc3c([nH]c4cc(CCC(=O)N(C)C)ccc34)[C@]12C)C(C)C,-10.6,-7.7%,-2.5%,-1.4%,0.501µM*
CCCNC(=O)c1nnc2n1CCN(C(=O)CCc1ccccc1)C2,-9.9,nt,nt,nt,nt
COc1cc(C2c3c(oc4ccccc4c3=O)C(=O)N2c2nncs2)cc(OC)c1OC (centres undefined),-11.7,7.5%,-7.9%,-2.8%,nt
CC(C)C[C@H](NC(=O)c1nc[nH]c1C(=O)N1CCN(C(=O)OC(C)(C)C)CC1)C(=O)OC(C)(C)C,-96.0*,-16.5%,?,-8.7%,?
O=C(NCc1ccccc1)C1CCCN(c2ncnc3c2nc2n3CCCCC2)C1 (centres undefined),?,-16.9%,-10.1%,-16.7%,?
COc1cccc(CC2(CO)CCCN(Cc3ccc(C)s3)C2)c1 (centres undefined),-20.2,-19.2%,-24.3%,-10.3%,-0.3%
CCOc1ccc(CCNC(=O)CCC(=O)N2CCSc3ccccc32)cc1OCC,15.6,-24.0%,nt,nt,?
CC(C)COC(=O)N1CCCCC1c1cc(C(=O)Nc2ccccc2)no1 (centres undefined),2.6,10.3%,7.6%,-10.8%,nt
N#Cc1cc(-c2ccc(Cl)cc2)cn(Cc2c(Cl)cccc2Cl)c1=O,-88.6*,-9.0%,nt,nt,4.3%
CCc1c(C)nc2cc(-c3ccc(OC)c(OC)c3)nn2c1NCC1CC1,-7.8,-17.1%,?,?,11.2µM*
COc1ccc2c(c1)sc1ncc(C(=O)NCc3ccc(OC(C)C)cc3)c(=O)n12,17.8,7.9%,2.6%,-8.3%,nt
COc1ccc(/C=C(/C(=O)NCc2ccccc2)c2ccccc2)cc1,-29.6,-11.5%,-20.3%,?,?
CC(C)COC(=O)N(C)C[C@H]1OCc2cnnn2CCCC(=O)N([C@H](C)CO)C[C@@H]1C,3.3,7.7%,-13.7%,-14.4%,nt
CCCCN1C(=O)c2[nH]nc(-c3ccccc3O)c2C1c1ccc(OCc2ccccc2)cc1 (centres undefined),-108.0*,0.0%,-2.8%,-4.9%,nt
CNC(=O)C(C)Sc1ccc(S(=O)(=O)N2CCOCC2)cn1 (centres undefined),-21.3,-9.8%,-13.4%,-3.8%,6.4%
COc1ccc(Br)cc1CN(C)CC(=O)Nc1cccc(S(N)(=O)=O)c1,-39.2,10.0%,-21.3%,-15.7%,-7.7%
CCOC(=O)c1ccccc1NC(=O)CSc1ccc(-c2ccccn2)nn1,-28.7,6.8%,nt,nt,?
CCOC(=O)c1cnc2c(OC)cccc2c1N1CCN(c2ccccn2)CC1,-68.6*,31.6µM*,-17.4%,-21.0%,?
CCN1CCCC1CNC(=O)c1ccc2c(c1)NC(=O)/C(=C\c1ccccc1Cl)S2 (centres undefined),-62.9*,-20.1%,-11.7%,-25.6%,nt
Clc1ccc(CN2CCN(c3ncnc4scc(-c5cccs5)c34)CC2)cc1,-97.8*,?,nt,nt,?
COc1ccc(CC(N)c2csc(Nc3nncc4ccccc34)n2)cc1 (centres undefined),-14.2,-18.9%,-22.1%,?,nt
COc1cccc(C=NNC(=O)c2ccncc2)c1O,6.0,21.4%,1.58µM*,?,?
CCOC(=O)c1ccc(N2C(=O)c3n[nH]c(-c4ccco4)c3C2c2ccc(O)c(OC)c2)cc1 (centres undefined),-23.0,?,-5.1%,-14.1%,nt
COC(=O)c1nnn(-c2cccc(C)c2)c1C(=O)OC,-5.5,-24.8%,-9.2%,-1.7%,nt
CCc1ccccc1NC(=O)N1CCc2c([nH]c3ccccc23)C1c1ccc(C)cc1 (centres undefined),?,-9.9%,-9.3%,-14.1%,nt

# Source: PubChem
